ANO1 activ = activates or potentiates the mouse TMEM16A chloride channel; HEK293 TMEM16A/YFP-H148Q/I152L, iodide quench fluorescence; stronger effect = lower value; B-score at 10 µM; 340,000 compounds, 0.3% hits; AID 623877;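 active means fluorescence-ratio B-score plate-corrected deviation score at least 3 library SD below zero, with starting fluorescence score within 5 deviations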;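 further: channel opened by trigger with iodide after compound preincubation; score built on the fluorescence ratio of max minus min over baseline; more negative score means more quench and so TMEM16A activation or potentiation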
ANO1 block = inhibitors of mouse TMEM16A calcium-activated chloride channel; AID 588511; HEK293 TMEM16A/YFP iodide influx fluorescence, ionomycin; 310,000 compounds, 1.2% hits; Q8BHY3; normalized B-score (activity score, 25-100; higher = stronger inhibition) at 10 µM;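 active means ratio plate-corrected score three or more library SD toward inhibition, starting fluorescence score within five deviations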;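 further: score derived from kinetic fluorescence span divided by baseline fluorescence per well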
GRIN3A LBD mod = modulates the human NR3A ligand-binding domain; NR3A LBD differential scanning fluorimetry, Tm shift; 0% = protein alone, 100% = glycine-bound protein; Tm shift relative to glycine control, % at 25 µM; 340,000 compounds, 2.5% hits;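 active means melting temperature shift of at least 10% of the positive control shift, at one fixed dose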
CRFBP-R2 agonist = CRF-BP/CRF-R2 complex agonism; activation, % at 13.2 µM; 350,000 compounds, 0.46% hits; HEK293 CRF-R2/CRF-BP, calcium dye fluorescence (FLIPR); percent of saturating CRF peptide response;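 active means activation of at least 50%, plus an integration ratio under a set limit after plate pattern correction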
MPTP inh = blocks calcium-induced mitochondrial swelling. 360,000 compounds, 1.4% hits. inhibition, % at 10 µM. AID 602449. isolated mouse mitochondria, Ca2+ swelling absorbance, 30 min;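 active means inhibition of 50% or more, scaled per plate between neutral and stimulator controls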
CRFR2-BP antag = antagonists of CRF-binding protein/CRF-R2 receptor complex; HEK293 CRF-R2/CRF-BP, CRF-induced calcium fluorescence; inhibition, % at 11.8 µM; 350,000 compounds, 0.59% hits;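 active means inhibition of the ligand-induced calcium signal above about 50% at the single tested concentration, limit read from the data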
TMEM16A reconf = reconfirmed blocker of mouse TMEM16A calcium-activated chloride channel | shares compounds with ANO1 block | HEK293 TMEM16A/YFP-H148Q, iodide quench fluorescence; ionomycin added to raise cell calcium | inhibition, % at 10 µM | 2,300 compounds, 39% hits | AID 652189;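 active means mean duplicate percent inhibition, scaled so buffer wells are 0 and the reference blocker 100, over three buffer SD above buffer mean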
TMEM16A Ca cntr = alters calcium mobilization in TMEM16A HEK293 cells, counter-screen; shares compounds with ANO1 block; TMEM16A/YFP HEK293, Fluo4 calcium mobilization; calcium response (% of ionomycin), % at 10 µM; 2,300 compounds, 2% hits; AID 652231;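 active means duplicate-averaged calcium signal over 20% of the ionomycin maximum, relative to buffer baseline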;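 further: each well's signal is peak minus trough fluorescence divided by its pre-addition baseline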
Parental YFP cnt = acts in parental YFP-HEK293 cells lacking TMEM16A, counter-screen; shares compounds with ANO1 block; iodide YFP quench, ionomycin; YFP ratio F(max-min)/F0 at 10 µM; 2,300 tested, under 10 active; AID 652233;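 active means yellow fluorescent protein signal ratio exceeding the buffer control mean by over 5 SD of those controls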;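 further: ratio is mean of duplicate wells from kinetic YFP trace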
ClC-1 inh = rat ClC-1 inhibition, TMEM16A specificity screen. CHO ClC-1-YFP, iodide influx fluorescence quench; iodide control reads 0, buffer control 100. shares compounds with ANO1 block. 2,300 tested, under 10 active. ratio percent, % at 10 µM. AID 652236;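 active means duplicate-mean ratio percent above the mean of iodide-only control wells, which defines zero, plus 5 of their SD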;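 further: higher percent means stronger block of ClC-1 iodide influx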
Target sequence (P35524 whole entry, looked up): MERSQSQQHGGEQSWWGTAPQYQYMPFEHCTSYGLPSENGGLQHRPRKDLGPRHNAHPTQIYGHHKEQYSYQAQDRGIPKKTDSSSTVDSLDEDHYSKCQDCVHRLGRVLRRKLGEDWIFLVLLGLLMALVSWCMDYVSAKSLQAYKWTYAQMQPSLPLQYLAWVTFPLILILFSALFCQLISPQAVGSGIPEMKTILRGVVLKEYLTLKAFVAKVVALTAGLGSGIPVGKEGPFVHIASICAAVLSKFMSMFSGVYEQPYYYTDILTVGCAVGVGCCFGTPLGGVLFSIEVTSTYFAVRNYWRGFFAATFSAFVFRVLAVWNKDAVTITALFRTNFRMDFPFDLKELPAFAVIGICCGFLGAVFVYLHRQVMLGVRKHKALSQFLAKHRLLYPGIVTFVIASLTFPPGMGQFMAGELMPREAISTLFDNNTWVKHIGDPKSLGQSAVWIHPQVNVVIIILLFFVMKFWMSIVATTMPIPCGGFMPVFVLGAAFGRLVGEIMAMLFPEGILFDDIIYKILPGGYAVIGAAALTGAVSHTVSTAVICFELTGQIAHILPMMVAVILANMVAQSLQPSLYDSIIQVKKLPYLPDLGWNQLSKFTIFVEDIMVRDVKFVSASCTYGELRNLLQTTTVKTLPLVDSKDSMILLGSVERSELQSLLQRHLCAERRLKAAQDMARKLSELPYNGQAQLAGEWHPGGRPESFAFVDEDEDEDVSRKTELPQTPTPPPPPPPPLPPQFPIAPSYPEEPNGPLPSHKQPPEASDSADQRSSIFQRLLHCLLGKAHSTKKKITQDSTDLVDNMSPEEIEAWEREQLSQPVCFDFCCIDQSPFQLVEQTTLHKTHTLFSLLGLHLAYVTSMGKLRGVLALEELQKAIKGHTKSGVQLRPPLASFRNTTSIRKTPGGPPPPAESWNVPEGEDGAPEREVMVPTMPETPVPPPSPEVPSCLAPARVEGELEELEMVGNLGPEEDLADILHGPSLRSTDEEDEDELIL
Each line names hits and unclear results; the compound was inactive in the other large screens (follow-up assays come after a bar, where shown). Rows were chosen to be rich in hits. Some 5.1% of all compounds tested hit in one or more screens of this group.

OCCCn1c(-c2ccccc2)csc1=Nc1ccccc1	ANO1 block 100 | TMEM16A reconf 28% | TMEM16A Ca cntr inactive | Parental YFP cnt inactive | ClC-1 inh inactive
CCc1ccc(OCC(=O)Nc2ccc(N3CCN(C(=O)c4ccccc4)CC3)cc2)cc1	none
O=C(Nc1cccc(O)c1)c1ccc(C(F)(F)F)cc1	none
CC1(C(=O)Nc2ccc3c(c2)OCO3)CCN1Cc1csc2ccccc12 (configuration not stated)	none (no result: ANO1 activ, ANO1 block, GRIN3A LBD mod, CRFBP-R2 agonist, CRFR2-BP antag)
c1cc2nncn2nc1N1CCCC1	none
CCOC(=O)C1=C(c2ccccc2)OC(N)=C(C#N)C1c1ccco1 (configuration not stated)	ANO1 block 25 | TMEM16A reconf inactive | TMEM16A Ca cntr inactive | Parental YFP cnt inactive | ClC-1 inh inactive
NC(=O)COC(=O)c1c2c(nc3ccccc13)CCCC2	none
CCC1CCCCN1C1Sc2ccc(C(=O)OC)cc2NC1=O (configuration not stated)	ANO1 block 25 | TMEM16A reconf inactive | TMEM16A Ca cntr inactive | Parental YFP cnt inactive | ClC-1 inh inactive
O=C(c1ccc(COc2ccc3c(c2)CCC3)o1)N1CCN(c2ccccc2)CC1	ANO1 block 100 | TMEM16A reconf inactive | TMEM16A Ca cntr inactive | Parental YFP cnt inactive | ClC-1 inh inactive
O=C(Nc1ccc(F)cc1F)Nc1ccc(F)cc1F	none
COc1ccc(Cc2nc(-c3ccc(-n4cccc4)cc3)no2)cc1OC	ANO1 block 100 | TMEM16A reconf inactive | TMEM16A Ca cntr inactive | Parental YFP cnt inactive | ClC-1 inh inactive
Cn1c(=O)oc2cc(S(=O)(=O)N3CCN(C(=O)c4ccco4)CC3)ccc21	ANO1 block 100 | TMEM16A reconf inactive | TMEM16A Ca cntr inactive | Parental YFP cnt inactive | ClC-1 inh inactive
COc1ccc(S(=O)(=O)Nc2cccc(F)c2)cc1C	none
CC(OC(=O)c1ccc(O)cc1)C(=O)Nc1cc(C(F)(F)F)ccc1Cl (configuration not stated)	ANO1 block 25 | TMEM16A reconf 58.0% | TMEM16A Ca cntr inactive | Parental YFP cnt inactive | ClC-1 inh inactive
CCC1CCCCN1CC(=O)c1c(C)[nH]c2ccc(OC)cc12 (configuration not stated)	none
CCc1ccc(NSc2ccccc2[N+](=O)[O-])cc1	ANO1 block 25 | TMEM16A reconf inactive | TMEM16A Ca cntr inactive | Parental YFP cnt inactive | ClC-1 inh inactive
O=C(NC(=S)Nc1c(Cl)cc(Cl)cc1Cl)c1ccccc1	none (no result: ANO1 activ, ANO1 block, GRIN3A LBD mod)
CCOC(=O)c1ccc(NC(=O)CSc2ccc(-c3cccnc3)nn2)cc1	ANO1 block 25 | TMEM16A reconf inactive | TMEM16A Ca cntr inactive | Parental YFP cnt inactive | ClC-1 inh inactive
Cc1cc(C(F)(F)F)c(C#N)c(N2CCOCC2)n1	ANO1 block 100 | TMEM16A reconf inactive | TMEM16A Ca cntr inactive | Parental YFP cnt inactive | ClC-1 inh inactive
O=C(CCC1CCCN(C(=O)c2cc3ccccc3o2)C1)NCc1ccc(F)c(F)c1 (configuration not stated)	none
Cc1cscc1-c1cc2nc(NCCCN(C)C)n(C)c(=O)c2s1	none (no result: ANO1 activ, ANO1 block, GRIN3A LBD mod, CRFBP-R2 agonist, CRFR2-BP antag)
Cc1ccc(NS(=O)(=O)c2ccccc2)c([N+](=O)[O-])c1	none (no result: ANO1 block)
CCCNC(=O)COC(=O)c1cc(SC)ccc1Cl	none
Cc1cccc(N2CCN(C(=O)Cc3ccc(Br)cc3)CC2)c1C	ANO1 block 100 | TMEM16A reconf inactive | TMEM16A Ca cntr inactive | Parental YFP cnt inactive | ClC-1 inh inactive
Cn1c(CNC(=O)CCNC(=O)c2cccc(Br)c2)cc(=O)n(C)c1=O	none
CCCN(C(=O)CSCc1c(C)noc1C)c1c(N)n(Cc2ccccc2)c(=O)[nH]c1=O	none (no result: GRIN3A LBD mod)
O=C(NNc1nc(-c2ccc(Br)cc2)cs1)c1ccco1	none
Oc1ccccc1-c1cc(C(F)(F)C(F)F)[nH]n1	ANO1 block 100 | TMEM16A reconf inactive | TMEM16A Ca cntr inactive | Parental YFP cnt inactive | ClC-1 inh inactive
C[C@H](NC(=O)OC(C)(C)C)c1nnc(SCC(=O)c2ccc(Cl)cc2)o1	ANO1 block 100 | TMEM16A reconf inactive | TMEM16A Ca cntr inactive | Parental YFP cnt inactive | ClC-1 inh inactive
COc1cccc(COC(=O)C2CCN(S(=O)(=O)c3ccc(C)cc3C)CC2)c1OC	ANO1 block 100 | TMEM16A reconf 34% | TMEM16A Ca cntr inactive | Parental YFP cnt inactive | ClC-1 inh inactive
CC1(C)Cc2c(sc(NC(=O)c3ccco3)c2C#N)CO1	none
CC(C)Cn1c(CCNC(=O)c2ccco2)nc2ccccc21	none
Cc1ccc(NS(=O)(=O)c2cccc(C(=O)Nc3cc(C)on3)c2)cc1	ANO1 activ -5.28, ANO1 block 25 | TMEM16A reconf inactive | TMEM16A Ca cntr inactive | Parental YFP cnt inactive | ClC-1 inh inactive
COc1ccc(NC(=O)c2ccccc2)cc1	none (no result: ANO1 block)
CCOc1cccc(C(=O)Nc2ccc(NC(=O)c3ccccc3)c(C)c2)c1	none
COc1cc(CN2C(=O)C(C)ON=C2c2ccccc2F)cc(OC)c1 (configuration not stated)	none (no result: ANO1 activ, ANO1 block, GRIN3A LBD mod, CRFBP-R2 agonist, CRFR2-BP antag)
CC(/C=C1\SC(=S)N(C(C(=O)O)c2ccccc2)C1=O)=C\c1ccccc1 (configuration not stated)	ANO1 block 100 | TMEM16A reconf 71.5% | TMEM16A Ca cntr inactive | Parental YFP cnt inactive | ClC-1 inh inactive
